# Bioassay records from PubChem BioAssay.
# Tb PFK block: T. brucei PFK enzyme inhibition | O15648 | Potency, µM (series often up to 57.5 µM), for the others: top-dose activity, negative = inhibition, usual class: inhibitors | T. brucei PFK, ADP-Glo luminescence | actives 0.17% (n = 330,000);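 also: 0% = uninhibited 1x PFK enzyme wells and -100% = no-enzyme wells; nearly all actives have a fitted effect of over 60% in size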
#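 PFK 1.25 nM, F6P 0.5 mM, ATP 0.1 mM, 0.1 M TEA pH 8.0, 5 mM MgCl2, 0.01% Tween20, 0.1% BSA; 45 min RT. ADP-Glo readout. qHTS titration up to 57 uM; curves fitted, compounds curve-classed.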
# VDR inhibitor: vitamin D3 receptor (human) inhibition; VDR-SRC2-3 peptide fluorescence polarization, 2 h; Potency, µM, without a hit: max response, negative = inhibition, hits mostly inhibitors; actives 0.93% (n = 400,000); AID 504847; also: % is scaled to controls: 0 for no effect and ±100 for the full control effect
# Target sequence (P11473 whole entry, looked up): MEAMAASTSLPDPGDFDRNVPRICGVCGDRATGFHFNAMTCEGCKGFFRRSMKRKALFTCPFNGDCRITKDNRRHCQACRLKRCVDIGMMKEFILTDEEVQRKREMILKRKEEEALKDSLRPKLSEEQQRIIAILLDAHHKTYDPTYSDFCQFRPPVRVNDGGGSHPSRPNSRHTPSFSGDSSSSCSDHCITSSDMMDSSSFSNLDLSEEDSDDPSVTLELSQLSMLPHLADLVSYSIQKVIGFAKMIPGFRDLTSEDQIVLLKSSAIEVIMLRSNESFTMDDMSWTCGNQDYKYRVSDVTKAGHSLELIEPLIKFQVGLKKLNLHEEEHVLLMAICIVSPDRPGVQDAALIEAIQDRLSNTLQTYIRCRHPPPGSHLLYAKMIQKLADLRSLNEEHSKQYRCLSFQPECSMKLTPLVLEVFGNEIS
#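 Inhibition of the VDR/SRC2-3 peptide interaction is quantified by fluorescence polarization. Compounds (23 nl, pintool) incubate with the reagents for 2 hours at ambient room temperature.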
# BRCA1 expr up: increases BRCA1 expression. MCF7-BRCA1-FFLuc reporter, luminescence, 48 h; response scale: scaled: vehicle 0%, 10 µM genistein 100%. Potency, µM (top dose mostly 46.1 µM), without a hit: top-dose activation, actives largely listed as activators. actives 1.1% (n = 380,000); also: nearly all actives have a fitted effect of over 80% in size
#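 Activators of BRCA1 expression were detected as increased firefly luciferase luminescence in engineered MCF7 cells after 48 h compound incubation. Signals were scaled to genistein 10 microM as full activation.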
# PLK1 PBD inh: blocks phosphopeptide binding to human PLK1 polo-box domain. actives 2.8% (n = 360,000). Potency, µM, without a hit: max response, negative = inhibition, usual class: inhibitors. Plk1 PBD binding of FITC phosphopeptide, fluorescence polarization. AID 720504. P53350; also: series mostly up to about 57 µM; % is scaled to controls: 0 for no effect and ±100 for the full control effect; nearly all actives have a fitted effect of over 65% in size
# * hit, by the source's call; ? = inconclusive; . = no result given. Shown are actives, neighbours in structure and some others; about 3.9% of the full set was active somewhere. Calls follow the shape of the dose curve; as a rule, active = well fitted curve in the direction sought with a large enough effect; inconclusive = small, poorly fitted or top-dose-only effect, or another doubt; inactive = no such curve, though single readings can be large; an effect the other way counts as inactive or inconclusive. Potency is read from the fitted curve at half-maximal effect.
SMILES,Tb PFK block,VDR inhibitor,BRCA1 expr up,PLK1 PBD inh
CCCCSc1nc2c(cnn2-c2ccc(C)c(C)c2)c(=O)[nH]1,3%,-11%,-9%,-11%
CCOc1ccc2nc(NC(=S)N(C)C)sc2c1,-5%,-23%,?,19µM*
O=C(Nc1ccccc1)Nc1ccc(Nc2ccccc2)cc1,.,-13%,4µM*,4%
CC(C)c1ccc(/C=N/NC(=O)c2c(Cl)cnn2C)cc1,2%,-7%,7.1µM*,4%
O=C(N/N=C/c1cccc(F)c1)c1cc(-c2ccco2)nc2ccccc12,-1%,-6%,-16%,11µM*
CCC(=O)NC(=S)Nc1ccc(OC)cc1OC,0%,6%,71%,-4%
Cc1cc(-c2c(C)[nH]n(-c3ccc(Cl)cc3)c2=O)n(-c2ccc(Cl)cc2)n1,0%,1%,-8%,-12%
CCn1c(N2CCC(Cc3ccccc3)CC2)nc2c1c(=O)[nH]c(=O)n2C,-6%,-12%,-46%,30µM*
COc1cc(-c2nn3c(Cc4ccccc4)nnc3s2)cc(OC)c1OC,4%,-15%,-46%,27µM*
CCCSc1nnc2[nH]c(=O)cc(C)n12,.,18%,.,.
COc1cc2nc(NCCc3ccccc3)n3nc(-c4cccnc4)nc3c2cc1OC,.,-8%,.,.
Cc1[nH]n(-c2ccccc2)c(=S)c1C=Nc1ccc([N+](=O)[O-])cc1,?,40µM*,-12%,2.7µM*
CCn1c(=O)c2ccccc2n2c(SCC(=O)NCc3cccs3)nnc12,13%,-20%,0%,4%
Cc1ccccc1NC(=O)Cn1nnc(C(=O)NCCc2ccccc2)c1N,.,6%,23%,.
Cc1ccc(NC(=O)c2cnccn2)cc1,-2%,8%,107%,1%
COc1ccc(C2/C=C\CN(C(=O)C3CCCCC3)C(Cc3ccccc3)C(=O)N2Cc2ccc(F)cc2)cc1 (stereo not given),.,3%,.,.
O=C(NCCS(=O)(=O)N1CCN(c2ccccc2F)CC1)C1CC(=O)N(c2ccccc2)C1 (stereo not given),1%,6%,4%,-4%
O=C(CSc1nnc(CNc2cccc(C(F)(F)F)c2)n1Cc1ccco1)NCc1ccco1,-3%,0%,3%,30µM*
O=C(CSc1nnc(-c2cccc(S(=O)(=O)N3CCCCC3)c2)o1)NCCC1=CCCCC1,4%,3%,-26%,21µM*
Cc1nc(-c2ccc(Cl)cc2)sc1CCNC(=O)C(=O)Nc1ccccc1C#N,.,11%,.,.
COc1ccc(CN2C(=O)CS/C2=N/N=C/c2ccccc2)cc1,1%,-9%,4µM*,-1%
CC(C)n1c(O)c(N=NC(=O)c2ccccc2NS(=O)(=O)c2cccs2)c2ccccc21,-1%,-29%,-10%,17µM*
O=C(NNC(=O)c1cccc(Br)c1)Nc1ccc(Cl)cc1,-1%,?,40%,21µM*
CCOc1ccc(NC(=O)CC2C(=O)N(c3cccc(OC)c3)C(=O)N2CCOC)cc1 (stereo not given),2%,-27%,-2%,30µM*
CCOC(=O)c1c(NC(=O)CSc2nc(-c3ccc(OC)cc3)cc(C(F)(F)F)n2)sc(C)c1C,.,79µM*,5%,.
SMILES,Tb PFK block,VDR inhibitor,BRCA1 expr up,PLK1 PBD inh
N#Cc1c[nH]n2c(NC3CCCCC3)c(-c3cccc(Cl)c3)nc12,.,16%,.,.
O=C1C(=Cc2cccs2)C(=O)c2ccccc21,13%,8%,-10%,8.4µM*
COc1cccc(Nc2ncc3ncc(=O)n(C[C@H]4CCCO4)c3n2)c1,.,-14%,.,.
CCN1CCN(CCCN(Cc2ccco2)C(=S)Nc2ccc(C)c(Cl)c2)CC1,0%,-9%,-21%,-16%
CCOC(=O)c1c(C)oc2nc(C)nc(NCC3CCN(Cc4ccccc4C)CC3)c12,.,27%,.,.
COc1ccc(C(=O)O/N=C(\N)c2ccc(Cl)cc2)cc1,1%,10%,2.5µM*,-1%
CC(O)CNCc1ccc(Cl)cc1Cl (stereo not given),-1%,-16%,16%,-7%
CCOc1ccc(S(=O)(=O)NCCc2sc3nc(-c4ccc(F)cc4)nn3c2C)cc1,.,4%,.,.
COc1ccccc1OCCn1c(C(C)Oc2ccccc2)nc2ccccc21 (stereo not given),.,10%,.,.
O=C(Cc1ccccc1)NCC(=O)Nc1cc(Cl)ccc1Cl,-3%,?,-10%,27µM*
Cc1nnc(C)n1/N=C/c1cccn1C,0%,-16%,-2%,3µM*
COc1ccccc1Cn1[nH]nnc1=S,7%,-15%,0%,24µM*
O=C(NC(NC(=S)Nc1ccccc1C(=O)O)C(Cl)(Cl)Cl)c1cccc([N+](=O)[O-])c1 (stereo not given),-2%,?,0%,24µM*
CN(C)c1ccc(N/C=C/C(=O)c2ccc(F)cc2)cc1,1%,?,-33%,9%
CC(C)N=c1scc(-c2ccco2)n1/N=C/c1ccc(O)c(O)c1,2%,2%,-18%,-14%
COc1ccc(N2C(=O)c3ccccc3NC23CCCC3)cc1,-3%,-6%,6.3µM*,-9%
CCCNC(=O)C1(C)CCN(C(=O)c2ccc(OC(F)F)cc2)C1 (stereo not given),.,.,17%,-10%
Cc1ccc(C(C)NC(=O)/C(C#N)=C\c2c(C)[nH]c3ccccc23)cc1 (stereo not given),1%,?,-20%,24µM*
Cc1cc(C)nc(NS(=O)(=O)c2ccc(NC(=O)CSc3ncn[nH]3)cc2)n1,4%,9%,6%,27µM*
COCCn1c(=O)c(CCc2ccccc2)nc2cnc(OCc3ccccc3)nc21,.,1%,.,.
CCc1ccc(-n2nc(CO)c(C(=O)NCCOC)n2)cc1,.,2%,.,.
C[C@H](NC(=O)c1ccco1)C(=O)NCc1cccs1,-4%,-6%,1%,0%
CCOC(=O)c1c(C)[nH]c(C(=O)OCc2nc3ccsc3c(=O)[nH]2)c1C,.,.,55%,3%
N#Cc1c(-c2ccccc2)cc(-c2ccccc2)nc1SCCC(=O)O,-2%,?,-65%,21µM*
O=C1Nc2ccccc2CN2C(=O)c3cc(Cl)ccc3NC(=O)C12 (stereo not given),.,.,1%,-7%
SMILES,Tb PFK block,VDR inhibitor,BRCA1 expr up,PLK1 PBD inh
Cc1cc(C)cc(N2C(=O)c3nccnc3C2=O)c1,-6%,-19%,-2%,-12%
Cc1ccc(NC(=O)c2c(C)nc3sc(C(=O)Nc4ccc(F)cc4)c(N)c3c2-c2ccc(C)o2)c(C)c1,.,-15%,.,.
O=C(O)c1cc(N/N=C/c2c(O)ccc3ccccc23)ccc1Cl,0%,?,92%,17µM*
Cc1[nH][nH]c(=O)c1C(c1ccc(-c2ccc(Cl)cc2Cl)o1)c1c(C)[nH][nH]c1=O,-18%,.,.,.
CC1=NN(c2ccccc2)C(=O)/C1=C\c1cn(CCC#N)nc1-c1ccc(Cl)cc1,3%,?,-26%,0%
Cn1ccnc1Sc1cc(NCCCO)c([N+](=O)[O-])c2nonc12,-27%,20µM*,-22%,3µM*
Cn1c2ccccc2c2ncn(CCC3=CCCCC3)c(=O)c21,-2%,-4%,10µM*,-7%
CCc1ccc[n+](-c2[nH]c(=O)sc2/C=N/NC([S-])=Nc2ccccc2)c1,-5%,?,-20%,21µM*
O=C(OCc1ccccc1)N1CCC2CC1c1cc(-c3ccc4c(c3)OCO4)ccc12 (stereo not given),.,-8%,-8%,-4%
COc1ccc(C(=O)/C=C/C(=O)N(CC(=O)NCCC(C)C)Cc2cccs2)c(O)c1,-3%,-10%,-49%,34µM*
Cc1cccc(-c2nc3ccccc3n2Cc2ccccc2)c1,.,10%,.,.
